In PubChem BioAssay (NCI):
The panel holds about 83,000 compounds, 20% with a hit somewhere; the sample as a whole holds those more often.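 Note: values are percent growth. 100 is the growth of untreated cells, values between 100 and 0 indicate rising inhibition; between -100 and 0 indicates cell death.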 Unmarked numbers belong to inactive results. Activity calls are given as the source filed them. The calls were made as follows: active = growth percent below 10; inactive = the rest.

Tested on: HL-60(TB) leukemia
Assay: NCI-60 one-dose screen, 48 h (100 = growth as untreated, 0 = no growth, -100 = all killed)
Settings: 10 µM unless noted

SMILES | growth
c1ccc2c3c([nH]c2c1)C(c1ccc(C2NCCc4c2[nH]c2ccccc42)cc1)NCC3 (stereo not given) | -63.2% (active)
Cc1ccc2nc3c(cc2c1)CSc1nnc(-c2ccc[nH]c2=S)n1N3 | 102%
CCOC(=O)NC(C)C | 68%
Cc1ccc(-c2cc3c(cc2O)C2CCCCC2(N2CCOCC2)O3)cc1 (stereo not given) | 96.1%
COc1ccc(/C=C2\COc3ccc(O)c(O)c3C2=O)cc1OC | -28.7% (active)
Cc1cc2nc3c4cccc(O)c4n(CCN(C)C)c3nc2cc1C | 29.2%
CC(=O)C1CC(C)CCC1C(C)C (stereo not given) | 58.7%
Cc1ccc(NC(=O)c2cc(-c3nc4ccccc4s3)c(=O)n(NS(=O)(=O)c3ccc(Cl)cc3)c2N)cc1 | 101%
CC1(C)OC2C(CO)OC(n3ccc(=O)[nH]c3=O)C2O1 (stereo not given) | 105%
Cc1ccc(-n2c(-c3ccccc3)c(-c3ccccc3)c3c(SCC(=O)n4[nH]c(N)cc4=O)ncnc32)cc1 | 102%
Cc1nc2c3c(-c4ccccc4)c(-c4ccccc4)oc3ncn2n1 | 91.4%
COc1ccc(/C=C/c2nc(Nc3cccc(NC(C)=O)c3)c3ccccc3n2)cc1 | 78.5%
O=C(c1ccc(Nc2nccc(NCCCCNc3ccnc4cc(Cl)ccc34)n2)cc1)N1CCCCC1 | -22.3% (active)
CCc1ccc(OCc2ccccc2C(=O)Nc2ccc3nc(C)cc(N)c3c2)cc1 | -75.9% (active)
COc1cccc(NC(=O)c2c(-c3ccccc3)c(-c3ccccc3)n[nH]c2=O)c1 | 95.5%
